The list is not random: actives were taken first. Their share in the collection is about 3.3%.
PHOSPHO1 inh – PHOSPHO1 (human) inhibition; recombinant PHOSPHO1, absorbance phosphatase assay; inhibition, % at 13.3 µM; 290,000 compounds, 1.1% hits; in the data active = inhibition above about 60%
Target sequence (Q8TCT1 whole entry, looked up): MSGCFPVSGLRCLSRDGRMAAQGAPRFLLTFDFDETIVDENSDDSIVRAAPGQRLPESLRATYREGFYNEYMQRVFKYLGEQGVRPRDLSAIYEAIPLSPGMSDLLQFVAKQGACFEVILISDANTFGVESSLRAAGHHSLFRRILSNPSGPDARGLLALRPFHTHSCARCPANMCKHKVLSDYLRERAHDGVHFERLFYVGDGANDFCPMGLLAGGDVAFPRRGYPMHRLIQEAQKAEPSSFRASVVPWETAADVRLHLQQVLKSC
Calb FLC – affects C. albicans growth with fluconazole. C. albicans CaCi-2 (fluconazole-resistant clinical isolate) + fluconazole, Alamar Blue growth, 48 h. growth inhibition, % (no concentration beside the values). 300,000 compounds, 0.57% hits. AID 1979;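 active = growth inhibition above about 58% in most replicates, limit read from the data, passing the limit was not always enough; inconclusive = exactly half the replicates above a set limit; inactive = most replicates below a set limit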;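 note: all wells also contain fluconazole at 8 µg/ml as a sub-toxic cotreatment; 0% = median of DMSO wells and 100% = median of geldanamycin control wells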
Efflux pump mplx – antifungal efflux pump inhibition, Nile Red retention; S. cerevisiae Candida pump triplex; inhibition, % at 10 µM; 330,000 compounds, 0.44% hits;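 active = plate passing quality check with inhibition over a set limit, or well fluorescence over plate mean plus 4 SD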;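 note: Nile Red retained in pooled yeast measured as flow cytometry median fluorescence; 0% = buffer negative control and 100% = Enniatin B positive control; higher means more Nile Red kept so more efflux inhibition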
Cardio protect – myocardial damage modulation in H9c2 cells | H9c2 cardiomyocytes, H2O2 injury protection, ATPLite, 2 h | protection from H2O2 cell death, % at 20 µM | 360,000 compounds, 0.63% hits;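 active = compounds giving at least 50% protection of heart cells from peroxide-induced death in the single-dose screen, raw or plate-pattern-corrected value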;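 note: 0% = DMSO wells with peroxide and 100% = DMSO wells without peroxide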
Cl transport mod – modulators of human KCC2 chloride dependent transport; Q9H2X9; KCC2 cells, thallium flux FluoZin-2 fluorescence; B-score of Tl+ flux slope (higher = more flux/activation; lower = inhibition) at 10 µM; 190,000 compounds, 2.2% hits; AID 1456;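 active = thallium flux slope and its plate-corrected score both differing from the plate sample mean at a set confidence after two filtering rounds, in either direction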;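 note: slope of fluorescence scaled to starting intensity during 10 to 20 s after thallium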
Numbers without * were called inactive; ? = inconclusive; · = no result shown.

SMILES	PHOSPHO1 inh	Calb FLC	Efflux pump mplx	Cardio protect	Cl transport mod
CN1CCN(c2nc(-c3cccnc3)nc3ccccc23)CC1	23	12	0	1	-0.75
O=C(/C(=C\c1ccccc1)c1nc2ccccc2[nH]1)c1ccc(Cl)cc1	-18	18	0	-18	1.2
O=C(c1cc(-c2cccc(Cl)c2)nc2ccccc12)N1CCCC1	62*	1	0	3	·
CCc1nnc(NC(=O)CSc2nnc(Cc3ccccc3)n2-c2ccccc2)s1	1	-3	0	13	·
Cc1ccccc1-n1c(SCC(=O)c2cc(C)n(C)c2C)nnc1-c1cccnc1	86*	9	0	4	-0.0098
Cc1ccc(Cl)c(OCC(=O)Nc2ccccc2N2CCCCC2)c1	·	-3	0	-12	·
C#CCOCCOCCOCCNc1nc(N2CCN(C(=O)CCCCCCCCCCNC(=O)[C@H](CO)n3cc(CCCCCN)nn3)CC2)nc(N2CCN(C(=O)CCCCCCCCCCNC(=O)[C@H](CCCN=C(N)N)n3cc(C[C@@H](C)CC)nn3)CC2)n1	·	·	0	·	·
O=C(NCc1ccccc1)C(c1ccc(F)cc1)N(C(=O)c1csnn1)C1CCCC1 (centres undefined)	32	13	0	-12	·
COc1ccc(OC)c(N=c2ssnc2Cl)c1	29	11	0	-1	0.91
O=C(O)/C=C/c1ccc(S(=O)(=O)Nc2ccc(OCc3ccccc3)cc2)cc1	15	-9	0	0	-0.62
O=C(CSc1ncccn1)N1CCN(C(c2ccccc2)c2ccccc2)CC1	86*	9	0	4	-0.99
C/C(=N\NC(=O)c1cc2ccccc2cc1O)c1cccs1	26	48	-1	-17	·
CSC1=N/C(=C\c2ccc(C)s2)C(=O)S1	-10	13	0	-9	-1.7
Cc1ccc(C(=O)Nc2cccc(-c3cn4ccccc4n3)c2)cc1	2	94*	0	0	0.059
C=CCn1c(SCN2C(=O)c3ccccc3C2=O)nc2ccc(Cl)cc2c1=O	-6	2	0	-17	42*
CCCc1nn(C)c2c(=O)[nH]c(-c3cc(S(=O)(=O)N(CCO)CCO)ccc3OCC)nc12	63*	-6	0	1	·
COc1ccc(N(CC(=O)Nc2cccc(C(C)=O)c2)S(=O)(=O)c2ccc(NC(C)=O)cc2)cc1	34	2	0	73*	·
CC1Cc2ccccc2N1C(=O)CSc1nnnn1C(C)C (centres undefined)	62*	9	0	-4	-1.7
CCOC(Cn1c(SCc2cc(C(C)=O)ccc2OC)nc2ccccc2c1=O)OCC	6	0	0	0	0.066
O=C(CCCl)N(Cc1nc2ccccc2c(=O)[nH]1)Cc1cccs1	49	56*	0	18	-0.13
COc1ccc(-c2noc(CCC(=O)NC3CCCCCC3)n2)cc1OC	·	·	·	0	·
COc1cc(/C=C(\C#N)c2nc3ccccc3[nH]2)ccc1Oc1ccc([N+](=O)[O-])cn1	15	7	0	76*	0.22
Cn1ccc(C(=O)N/N=C/c2ccncc2)n1	·	-13	·	-2	·
N#CC1=C2SCN(c3ccccc3)CN2C(=O)CC1c1c(Cl)cccc1Cl (centres undefined)	92*	3	0	11	-0.65
CN(C)c1ccnc2sc(C(N)=O)c(N)c12	61*	17	0	-2	-1.1
SMILES	PHOSPHO1 inh	Calb FLC	Efflux pump mplx	Cardio protect	Cl transport mod
CC1(O)CC(c2ccc(Cl)cc2)=NN1C(=O)c1ccc([N+](=O)[O-])cc1 (centres undefined)	9	95*	0	-22	-1.4
O=C(O)CCn1c(CO)nc2ccccc21	32	31	0	-2	0.15
CSC1=N/C(=C\c2ccc(C)o2)C(=O)S1	92*	2	0	17	-1.4
Nc1cc(Nc2ccc(Br)cc2)nc(N)n1	20	1	0	-7	-1.3
CN(C)c1cccc2c1c(NC(=O)c1ccc(Cl)cc1)nn2C	10	5	0	12	-1.3
COc1cc(NC(=S)NC(=O)c2ccc(C)cc2C)ccc1NC(=O)c1cccs1	62*	0	0	-19	·
O=C(CSc1n[nH]c(=O)[nH]c1=O)N/N=C/c1ccccc1O	3	11	0	4	-0.025
CCCNC(=O)c1ccc(Cn2cc(-c3ccc(OC)cc3)nc2C(C)N)cc1 (centres undefined)	·	-13	0	5	·
CCOc1cccc(C=Nc2cc(C)cc(C)c2O)c1O	14	-12	0	93*	-1.1
Cc1nnc(N2C(=O)c3cccc4c([N+](=O)[O-])ccc(c34)C2=O)s1	34	29	2.1*	-8	·
Cn1cccc1C(=O)NC(=O)COC(=O)CCNS(=O)(=O)c1ccc(Cl)cc1	·	·	0	-7	·
CCCCCCCCCn1c2c(c(=N)c3c1CCC3)CCCC2	16	105*	·	-22	-0.018
Cc1ccc2cc(C(c3nnnn3Cc3ccccc3)N3CCN(c4ccccc4)CC3)c(=O)[nH]c2c1 (centres undefined)	-44	8	1	17	·
CN(Cc1cc([N+](=O)[O-])c2cccnc2c1O)C1CCCCC1	-9	2	8.2*	·	1.8
N#C/C(=C\c1ccc(O)c(O)c1)C(=O)N1CCc2ccccc21	·	·	1	77*	·
O=C(CNC(=O)c1cccc(F)c1)N/N=C/c1cc(Br)ccc1OC(=O)/C=C/c1ccco1	1	-12	·	57*	-2
CCn1c(SCc2ccccc2Cl)nc2ccccc21	0	19	0	-8	-0.28
COC(=O)c1ccc2nc(NC(=O)CN3C(=O)CCC3=O)sc2c1	71*	0	0	9	0.89
c1ccc(CSc2nc3ncncc3[nH]2)cc1	42	8	0	0	0.15
COc1ccc(/C=N/NC(=O)c2cccnc2)cc1O	39	-23	0	-3	·
O=C(Nc1ccc2ccccc2c1)c1ccccc1[N+](=O)[O-]	·	·	·	-13	·
COc1cc(-c2cc(NC=O)c3ncc(-c4ccc(C(C)=O)cc4)n3c2)ccc1O	·	·	·	83*	·
OC(c1ccc(-c2ccccc2)cc1)c1ncc(-c2ccc(C(F)(F)F)cc2)[nH]1 (centres undefined)	·	·	·	-14	·
Cc1ccccc1S(=O)(=O)Cc1ccc(C(=O)NC2CCCCC2)o1	65*	5	0	4	·
CCOC(=O)c1c(S(=O)(=O)NCC(=O)NCc2ccccc2Cl)c(C)n(C)c1C	62*	2	0	-6	·
CC(=O)c1c(C)oc2ccc(NS(=O)(=O)c3ccc(O)c(C(=O)O)c3)cc12	4	-1	0	-3	-1.5
COc1ccc(CNC(=O)c2ccc(S(=O)(=O)N3CCOCC3)cc2)cc1	·	·	·	0	·
CCc1nc(SCC(=O)Nc2ccc(F)cc2)c2c(=O)n(C)c(=O)n(C)c2n1	28	-2	0	5	·
Nc1nc(N)c2cc(Sc3ccc4ccccc4c3)ccc2n1	42	100*	0	-17	0.063
